# Test results reported in PMC5540273 (PLoS ONE, 2017).
# How the values were obtained:
# Details in all cases: concentration: 1 μM, replicates: in singlicate; n = 1
# [1] = system: FGFR4
# [2] = system: FGR
# [3] = system: FLT1
# [4] = system: FLT3-autoinhibited
# [5] = system: FLT3
# [6] = system: FLT4
# [7] = system: FRK
# [8] = system: FYN
# [9] = system: GAK
# [10] = system: T1, GCN2(Kin.Dom.2,S808G)
# T1 construct: gene EIF2AK4
# [11] = system: GRK1
# [12] = system: T2, GRK2
# T2 construct: gene ADRBK1
# [13] = system: T3, GRK3
# T3 construct: gene ADRBK2
# [14] = system: GRK4
# [15] = system: GRK7
# [16] = system: GSK3A
# [17] = system: GSK3B
# [18] = system: T4, HASPIN
# T4 construct: gene GSG2
# [19] = system: HCK
# [20] = system: HIPK1
# 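Note: KINOMEscan kinase panel screen.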
SMILES,%Inh [1],%Inh [2],%Inh [3],%Inh [4],%Inh [5],%Inh [6],%Inh [7],%Inh [8],%Inh [9],%Inh [10],%Inh [11],%Inh [12],%Inh [13],%Inh [14],%Inh [15],%Inh [16],%Inh [17],%Inh [18],%Inh [19],%Inh [20]
Cc1ccc(C)c(NC(=O)NCCNc2ccnc(Nc3ccc(F)cc3)n2)c1 [GSK1379878],0%,4%,24%,0%,0%,0%,0%,0%,0%,0%,0%,0%,17%,0%,0%,3%,0%,4%,0%,0%
O=C(Nc1ccccc1F)NC1CCN(c2ccnc(Nc3ccc(F)cc3)n2)C1 (stereo not shown) [GSK1379722],7%,9%,26%,0%,1%,14%,9%,0%,0%,4%,0%,0%,57%,0%,0%,0%,8%,0%,0%,0%
Nc1nccc2scc(-c3ccc4c(c3)CCN4C(=O)Cc3cc(F)ccc3F)c12 [GSK2587663],7%,40%,37%,0%,0%,0%,11%,12%,0%,13%,0%,0%,40%,0%,0%,17%,1%,0%,0%,0%
Clc1cc(Nc2ncnc3cc[nH]c23)ccc1OCc1ccccn1,4%,24%,0%,5%,7%,0%,15%,0%,3%,0%,15%,0%,9%,25%,14%,6%,7%,0%,41%,28%
Cn1cc(-c2ccc3c(c2)CCN3C(=O)Cc2cccc(C(F)(F)F)c2)c2c(N)ncnc21 [GSK2606414],0%,0%,31%,3%,28%,22%,0%,13%,3%,5%,5%,4%,0%,100%,0%,0%,0%,0%,0%,0%
CC(C)(C)OC(=O)NC1CCCN(c2cc(-c3ccc4c(N)n[nH]c4c3)nc(N)n2)C1 (stereo not shown) [GSK2286096],14%,4%,9%,0%,0%,0%,2%,26%,42%,0%,0%,0%,0%,0%,0%,0%,11%,1%,0%,0%
Nc1nc(-c2ccccn2)c(-c2ccnc3ccccc23)s1 [GW548057],0%,9%,34%,0%,0%,0%,0%,11%,47%,0%,1%,0%,58%,0%,0%,8%,5%,26%,4%,17%
Cc1cccc(-c2nc(Nc3ccc4[nH]nnc4c3)c3ccccc3n2)n1 [GW867587],0%,0%,0%,0%,0%,0%,0%,0%,0%,0%,3%,0%,24%,0%,0%,0%,0%,0%,10%,0%
Cl.c1ccc(Cn2ccc3cc(Nc4ncnc5ccccc45)ccc32)cc1 [GW275568],8%,21%,24%,11%,0%,8%,0%,25%,25%,0%,9%,0%,0%,0%,0%,11%,7%,1%,0%,3%
NC(=O)c1sc(-n2cnc3ccccc32)cc1OCc1ccccc1F [GSK1024306],19%,0%,40%,2%,0%,27%,11%,24%,24%,0%,0%,0%,21%,7%,0%,7%,0%,49%,0%,0%
CCn1c(-c2ccncc2)nc2cnccc21 [SB-735216],11%,3%,4%,20%,15%,5%,0%,19%,13%,12%,11%,4%,63%,45%,24%,9%,30%,57%,7%,10%
